In assay [1] the target is Estrogen receptor (Homo sapiens) (UniProt P03372). The experiment in a line: qHTS assay to identify small molecule antagonists of the estrogen receptor alpha (ER-alpha) signaling pathway (AID 743069; active means well fitted curve in the direction sought with a large enough effect in the signal ratio in the repeat runs, not every such curve was filed as active; the % refers to the signal ratio). An outline of the steps: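 Antagonist mode: compounds in DMSO were co-added with 17beta-estradiol to ER-alpha-bla HEK293 cells (2% charcoal-stripped serum) and left 18 h at 37C. Reporter inhibition was measured as FRET fluorescence after 2 h LiveBLAzer substrate at room temperature.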
Chain of Estrogen receptor (Homo sapiens) (P03372 whole entry, looked up): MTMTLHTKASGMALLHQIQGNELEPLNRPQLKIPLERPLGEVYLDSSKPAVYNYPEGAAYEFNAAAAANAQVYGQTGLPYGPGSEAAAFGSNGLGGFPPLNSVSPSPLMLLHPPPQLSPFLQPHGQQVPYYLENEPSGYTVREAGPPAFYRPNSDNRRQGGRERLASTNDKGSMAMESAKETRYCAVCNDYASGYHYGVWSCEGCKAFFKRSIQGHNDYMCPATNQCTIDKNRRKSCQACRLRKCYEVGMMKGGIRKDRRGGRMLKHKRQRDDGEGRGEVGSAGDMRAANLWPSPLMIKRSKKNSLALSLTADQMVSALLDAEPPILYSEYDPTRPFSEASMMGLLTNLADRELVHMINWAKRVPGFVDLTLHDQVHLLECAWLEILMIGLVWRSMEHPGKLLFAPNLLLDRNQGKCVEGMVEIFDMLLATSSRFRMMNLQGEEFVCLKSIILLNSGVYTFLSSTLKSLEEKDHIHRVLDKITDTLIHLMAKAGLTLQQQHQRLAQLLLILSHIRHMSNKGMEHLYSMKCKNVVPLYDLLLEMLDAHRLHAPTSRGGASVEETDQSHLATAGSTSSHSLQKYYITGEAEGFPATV

Assay [2] in a line: qHTS assay to identify small molecule antagonists of the estrogen receptor alpha (ER-alpha) signaling pathway - cell viability counter screen (AID 743074; calls by dose curve;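 further: HEK293 cells carrying ER-alpha-UAS-bla reporter stimulated with 17beta-estradiol; nearly all actives have a fitted effect of over 45% in size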; further: potency means the concentration at half of the fitted maximal effect).
Assay [3] has as its target Estrogen receptor (Homo sapiens) (UniProt P03372). Nature of the assay: qHTS assay to identify small molecule agonists of the estrogen receptor alpha (ER-alpha) signaling pathway (AID 743075; calls by dose curve;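 further: HEK293 GripTite cells with ER-alpha and UAS-driven beta-lactamase reporter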; further: potency means the concentration at half of the fitted maximal effect).
Assay [4] has the same target. Nature of the assay: qHTS assay to identify small molecule agonists of the estrogen receptor alpha (ER-alpha) signaling pathway using the BG1 cell line (AID 743079). Further: nearly all actives have a fitted effect of over 20% in size. Further: potency means the concentration at half of the fitted maximal effect.
A short description of assay [5]: qHTS assay to identify small molecule antagonists of the estrogen receptor alpha (ER-alpha) signaling pathway using the BG1 cell line (AID 743080; calls by dose curve;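 further: BG1 cells stimulated with 17beta-estradiol alongside compound; nearly all actives have a fitted effect of over 25% in size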). Conditions: BG1Luc4E2 ERE-luciferase antagonist mode, luminescence; activity change, negative = inhibition: at 70.3 µM (top of the series). An outline of the steps: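 Readout is ONE-Glo luminescence, taken 30 min at room temperature after reagent addition, preceded by a CellTiter-Fluor viability read; BG1-Luc-4E2 cells had received compound and 17beta-estradiol for 21.5 h at 37 C.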

A short description of assay [6]: qHTS assay to identify small molecule antagonists of the estrogen receptor alpha (ER-alpha) signaling pathway using the BG1 cell line - cell viability counter screen (AID 743081).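 Further: compound given together with 17beta-estradiol as the ER stimulus; nearly all actives have a fitted effect of over 45% in size.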 Further: potency means the concentration at half of the fitted maximal effect.
For assay [7], the target named is Aromatase (Homo sapiens) (UniProt P11511). The experiment in a line: qHTS assay to identify aromatase inhibitors (AID 743083). Further: nearly all actives have a fitted effect of over 55% in size. Further: potency means the concentration at half of the fitted maximal effect.
Chain of Aromatase (Homo sapiens) (P11511 whole entry, looked up): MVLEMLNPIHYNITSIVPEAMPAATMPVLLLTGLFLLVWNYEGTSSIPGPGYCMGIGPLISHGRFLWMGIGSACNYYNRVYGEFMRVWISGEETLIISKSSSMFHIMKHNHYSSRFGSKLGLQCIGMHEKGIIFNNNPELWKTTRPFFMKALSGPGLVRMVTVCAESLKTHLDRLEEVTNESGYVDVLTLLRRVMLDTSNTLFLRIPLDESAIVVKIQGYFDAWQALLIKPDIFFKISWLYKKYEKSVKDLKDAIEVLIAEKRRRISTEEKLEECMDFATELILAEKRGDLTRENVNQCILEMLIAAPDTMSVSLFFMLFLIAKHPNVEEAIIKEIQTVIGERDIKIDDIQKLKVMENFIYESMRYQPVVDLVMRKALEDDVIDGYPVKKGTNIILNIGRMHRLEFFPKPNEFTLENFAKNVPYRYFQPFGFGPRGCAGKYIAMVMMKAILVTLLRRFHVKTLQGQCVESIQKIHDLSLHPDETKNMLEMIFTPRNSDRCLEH
Assay [8] can be described thus: qHTS assay to identify aromatase inhibitors - cell viability counter screen (AID 743084).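 Further: cells stimulated with testosterone during compound exposure; nearly all actives have a fitted effect of over 55% in size.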 Further: potency means the concentration at half of the fitted maximal effect.
Assay [9] has as its system thyroid hormone receptor (rat, GH3 cells). Nature of the assay: qHTS assay to identify small molecule agonists of the thyroid receptor (TR) signaling pathway (AID 743066; calls by dose curve).
Assay [10] is described as follows: qHTS assay to identify small molecule antagonists of the thyroid receptor (TR) signaling pathway (AID 743065). Further: potency means the concentration at half of the fitted maximal effect; nearly all actives have a fitted effect of over 55% in size. Put shortly: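 Antagonism measured as loss of luciferase signal in GH3 cells stably carrying a TRE-luciferase reporter, co-treated with compound and T3 (1 nM final) for 23.5 h at 37 C. Viability was read in the same well by CellTiter-Fluor.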

Structures are written as SMILES. “And” between values parts separate entries of the source, which are not always exact repeats. Equal entries are not always repeated. Records with an inconclusive call do not appear. Some compounds were tested as several samples or in several runs, with calls that do not always agree. The source made the active and inactive calls. Unless noted, the call rests on the fitted dose curve; in most records, active means well fitted curve in the direction sought with a large enough effect in the repeat runs; inconclusive means weak or mixed curves; inactive means no such curve, though single readings can be large; an effect the other way counts as inactive or inconclusive.

With `NC(=O)c1cccnc1`, the Potency entry in assay [1], in [2], in [3], in assay [4], in assay [5] and in assay [6] was “inactive” in each case. In addition, the Potency entry in assay [7] and in assay [8] was “inactive” in each case.

As for `COc1ccc(CN(CCN(C)C)c2ccccn2)cc1`, the Potency result in [9], in [2], in assay [6] and in [8] was “inactive” each time.

Regarding `CC(=O)Nc1c(I)c(NC(C)=O)c(I)c(C(=O)O)c1I`, the Potency result in [9], in assay [2] and in assay [6] was “inactive” throughout.

Take `CC(=O)C(=O)O`: the Potency result in assay [2], in assay [6], in assay [7] and in assay [8] was “inactive” each time.

Consider `Cc1ccc(S(=O)(=O)O)cc1`, for which the Potency entry in [9], in assay [2], in assay [6] and in assay [8] was “inactive” each time.

As to `O=C1NS(=O)(=O)c2ccccc21`, the Potency result in assay [2], in assay [6], in [7] and in assay [8] was “inactive” each time.

With `C1CCC(C(CC2CCCCN2)C2CCCCC2)CC1` (configuration not stated), the figures for the Potency in [10], in assay [2] and in assay [8] were 5.96 µM (active), 21.3 µM (active) and 18.8 µM (active), respectively.

For the compound `CC1(C)S[C@@H]2[C@H](NC(=O)[C@H](N)c3ccccc3)C(=O)N2[C@H]1C(=O)O`, the Potency entry in assay [2], in [6], in [7] and in assay [8] was “inactive” each time.

Regarding `COc1cccc(O)c1O`, the Potency entry in [9], in assay [2], in [4] and in assay [5] was “inactive” each time. Besides, the Potency in assay [3] is 50.7 µM [activator] (active); in assay [7] it was 35.7 µM (active).

With `CS(=O)(=O)OCCCCOS(C)(=O)=O`, the Potency result in assay [1], in assay [2], in assay [3], in assay [5], in assay [6] and in assay [7] was “inactive” throughout. For the same compound, the Potency entry in [8] is “inactive”. Besides, in assay [4], the Potency was 11.9 µM (active) and inactive.

For the compound `CC(O)(P(=O)(O)O)P(=O)(O)O`, the Potency entry in assay [9], in assay [2], in assay [6], in assay [7] and in [8] was “inactive” each time.

Consider `CN1CCc2cccc3c2[C@H]1Cc1ccc(O)c(O)c1-3`, for which the Potency entry in assay [1], in [2] and in assay [3] was “inactive” throughout. Moreover, the Potency in assay [6] is 69.3 µM (active); in [7] it was 21.9 µM (active) and 11.4 µM (active); in assay [8] it was 29.8 µM (active) and 24.6 µM (active) and 20.4 µM (active).

For the compound `C[C@](N)(Cc1ccc(O)c(O)c1)C(=O)O`, the Potency entry in assay [9], in assay [2], in [6], in assay [7] and in [8] was “inactive” in each case.

Turning to `Oc1ccccc1`, the Potency entry in assay [2], in assay [6], in assay [7] and in assay [8] was “inactive” throughout.

`O=c1[nH]cc(F)c(=O)[nH]1`: the Potency result in assay [1], in [2], in [3], in assay [4], in [5] and in assay [6] was “inactive” in each case. In addition, the Potency entry in assay [7] and in [8] was “inactive” throughout.

With `O=C(O)CC(O)C(=O)O` (configuration not stated), the Potency entry in assay [2], in assay [6], in assay [7] and in assay [8] was “inactive” in each case.

As for `Cc1cc(=O)oc2cc(O)ccc12`, the Potency result in assay [9], in [1], in [2], in assay [3], in assay [4] and in assay [5] was “inactive” in each case. For the same compound, the Potency result in [6], in assay [7] and in [8] was “inactive” in each case.

On to `CN1[C@@H]2CC(OC(=O)[C@H](CO)c3ccccc3)C[C@H]1[C@@H]1O[C@@H]12` (some centres not stated), for which the Potency entry in assay [9], in [1], in [2], in assay [3], in assay [5] and in assay [6] was “inactive” each time. The Potency entry in assay [8] is “inactive”. Also, the Potency entry in [4] is “inactive and 23.7 µM (active) and 48.6 µM (active)”.

In the case of `CN[C@H]1CC[C@@H](c2ccc(Cl)c(Cl)c2)c2ccccc21`, the Potency in assay [10] is 6.68 µM (active). Also, the Potency entry in assay [3] and in assay [6] was “inactive” in each case.

In the case of `CC(=O)CCC(=O)O`, the Potency entry in [9], in assay [1], in assay [2], in assay [3], in assay [5] and in assay [6] was “inactive” throughout. Besides, the Potency result in assay [7] and in assay [8] was “inactive” throughout. Moreover, the Potency in assay [4] was 15 µM (active) and inactive.

`Cc1c(C(=O)O)c(O)cc2c1C(=O)c1c(O)c([C@@H]3O[C@H](CO)[C@@H](O)[C@H](O)[C@H]3O)c(O)c(O)c1C2=O`: the Potency entry in assay [9], in [1], in assay [2], in [3] and in assay [4] was “inactive” in each case. The Potency was 18.8 µM (active) and 29.9 µM (active) and 27.3 µM (active) in assay [6]; 29.8 µM (active) and 13.3 µM (active) and 24.3 µM (active) in assay [8].

For the compound `C=CCc1ccc(O)c(OC)c1`, the Potency entry in assay [1], in [2], in assay [3], in assay [4], in assay [5] and in assay [6] was “inactive” each time. The Potency result in assay [7] and in assay [8] was “inactive” in each case.

For `CCN(Cc1c(F)cccc1Cl)c1c([N+](=O)[O-])cc(C(F)(F)F)cc1[N+](=O)[O-]`, the Potency entry in assay [9], in assay [2], in assay [3], in assay [5], in [6] and in assay [8] was “inactive” each time. Besides, the Potency in assay [4] is 21.7 µM (active); in assay [7], 27.3 µM (active).

As for `Cn1c(=O)c2c(ncn2C)n(C)c1=O`, the Potency entry in [2], in [6] and in [7] was “inactive” each time. Further, the Potency result in assay [8] was “inactive and 55.1 µM (active)”.

As for `O=C(O)c1ccccc1`, the Potency entry in [1], in assay [2], in [3], in [5], in [6] and in [7] was “inactive” each time. Moreover, the Potency entry in [8] was “inactive”. Further, in [4], the Potency is 5.1 µM (active) and inactive.

Consider `O=CC(=O)c1ccccc1`, for which the Potency entry in assay [1], in assay [2], in assay [3], in assay [4], in [5] and in assay [6] was “inactive” throughout. For the same compound, the Potency entry in [7] and in assay [8] was “inactive” in each case.

(Values after PubChem BioAssay (Tox21).)
